# Pf growth 96h: Primary qHTS for delayed death inhibitors of the malarial parasite plastid, 96 hour incubation. P. falciparum luciferase reporter growth, 96 h. Potency, µM (titrated, usually from 28.7 µM), hits mostly inhibitors. 320,000 tested, 6.9% active. AID 504834, 2011; active = well fitted inhibition curve with a large enough effect; inconclusive = small, poorly fitted or top-dose-only effect, or another doubt; inactive = no such curve, though single readings can be large or run the other way
#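 Delayed-death screen, second-generation endpoint: infected erythrocytes, 2% hematocrit, 0.05% parasitemia final; 96 hours at 37 C, 5% CO2; luciferase detection reagent; luminescence decrease equals reduced growth.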
# Pf growth 48h: Primary qHTS for delayed death inhibitors of the malarial parasite plastid, 48 hour incubation; P. falciparum luciferase growth in erythrocytes, 48 h; Potency, µM (titrated, usually from 28.7 µM), most hits filed as inhibitors; 310,000 tested, 5.9% active; active = well fitted inhibition curve with a large enough effect; inconclusive = small, poorly fitted or top-dose-only effect, or another doubt; inactive = no such curve, though single readings can be large or run the other way
#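 In quantitative HTS format, infected erythrocytes bearing luciferase-reporter parasites were treated for a single generation at 37 C. Luminescence after adding detection reagent served as the growth measure.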
# NS1 function inh: qHTS Assay for Inhibitors of Influenza NS1 Protein Function. Potency, µM (highest dose often 46.1 µM). 270,000 tested, 0.4% active; note: actives are rising curves; nearly all actives have a fitted effect of over 50% in size
#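 S. cerevisiae expressing influenza A NS1, grown in glucose, washed, then diluted 1:100 into pH 6.0 -URA galactose medium with 23 nl compound. Growth recovery read as OD600; NS1-free strain serves as control.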
# SARS PLpro yeast: qHTS of Yeast-based Assay for SARS-CoV PLP | S. cerevisiae expressing SARS-CoV PLpro, growth rescue | Potency, µM (doses to about 32.9 µM), actives largely listed as activators | 330,000 tested, 0.19% active; note: nearly all actives have a fitted effect of over 55% in size
# Shiga toxin inh: A qHTS for Small Molecule Inhibitors of Shiga Toxin. inhibition, % at 38.7 µM. AID 2315, 2010. 290,000 tested, 9.2% active. Vero cells, Shiga toxin protein synthesis inhibition reporter; in the data active = inhibition mostly above about 28%, no sharp cut-off; inactive = mostly below about 43%
# CHX counter: Cycloheximide Counterscreen for Small Molecule Inhibitors of Shiga Toxin; AID 2314, 2010; cell reporter, cycloheximide protein synthesis inhibition counterscreen; 300,000 tested, 12% active; max response, %; in the data active = max response mostly above about 13%, no sharp cut-off; inactive = mostly below about 14%; note: read at 38.3 µM for the half of the compounds with a filed dose
# Numbers stand for hits; – = inactive; ? = inconclusive; · = no result shown. A selection: hits, their analogues and other compounds. The true share with any hit is near 21%. Unless noted, calls come from the whole dose curve.
SMILES,Pf growth 96h,Pf growth 48h,NS1 function inh,SARS PLpro yeast,Shiga toxin inh,CHX counter
Cc1cccc(-n2c(SCC(=O)NCc3ccco3)nnc2-c2ccco2)c1,5.2µM,?,–,–,–,–
C#CCOCCOCCOCCNc1nc(N2CCN(C(=O)CCCCCCCCCCNC(=O)[C@H](CO)n3cc(CCCSC)nn3)CC2)nc(N2CCN(C(=O)CCCCCCCCCCNC(=O)[C@H](CCCCN)n3cc(CCO)nn3)CC2)n1,·,·,·,–,·,·
CN1C2CCC1/C(=C\c1ccccc1)C(=O)/C2=C\c1ccccc1,?,1.04µM,–,–,–,–
Cn1c(=O)c2c(nc(NC3CCCCC3)n2CC(O)COc2ccccc2)n(C)c1=O (stereo not drawn),–,10µM,–,–,–,–
COc1ccc(O)c(-c2cc(-c3ccccc3Cl)[nH]n2)c1,–,?,–,–,33,26
CCOc1ccccc1C(=O)Oc1cc(C)[nH]c(=O)c1[N+](=O)[O-],–,–,–,–,–,–
CCC(C)(C)C1CCC2(CC1)NC(=O)N(CC(=O)N1CCN(S(=O)(=O)c3cc(C)ccc3C)CC1)C2=O (stereo not drawn),–,–,–,?,–,–
COc1cc(SC)ccc1C(=O)NCc1ccc(C)cc1,?,?,–,–,–,16.1
CCOc1ccccc1NC(=O)CSc1nnnn1-c1ccc(C(=O)OC)cc1,4.1µM,–,–,–,–,–
CCS(=O)(=O)N1N=C(c2cccc(NS(C)(=O)=O)c2)CC1c1ccc(C)cc1 (stereo not drawn),–,–,·,–,–,28
COc1ccc(C(=O)N/N=C/c2ccc(OC)c(COc3ccc(F)cc3)c2)cc1,?,?,–,–,–,–
CNc1nc(N)c([N+](=O)[O-])c(NCC2CCCO2)n1 (stereo not drawn),–,2.1µM,–,–,–,–
Oc1cccc(C=NCc2ccccc2)c1O,?,–,–,–,–,–
COc1ccc(-c2noc(CSc3nnc(Cc4ccccc4)n3-c3cccc(C)c3)n2)cc1OC,·,–,–,–,–,–
O=S(=O)(c1ccc(Cl)nc1)N1CCCCC1,–,–,–,–,–,–
Cc1nc(SCC(=O)N(CC(C)C)C2CCS(=O)(=O)C2)c2c(C)c(C)sc2n1 (stereo not drawn),?,?,·,–,·,·
O=[N+]([O-])c1cccc(-c2nn(-c3ccccc3)cc2CO)c1,0.47µM,–,–,–,–,12
CN(c1cccc(NC(=O)c2ccc(Cl)c(S(=O)(=O)N3CCOCC3)c2)c1)S(C)(=O)=O,?,?,–,–,–,–
CCOC(=O)NC(Nc1sc2c(c1C(=O)OC)CCN(C)C2)(C(F)(F)F)C(F)(F)F,6.6µM,?,–,–,–,–
Cc1ccccc1-n1c(SC(C)C(=O)N2CCN(C)CC2)nc2ccccc2c1=O (stereo not drawn),?,–,–,–,–,–
COc1ccc(NC(=O)c2ccc(N3CCOCC3)nc2)cc1,?,–,–,?,–,–
Cc1ccc(/C=N\NC(=O)CCc2n[nH]c(=O)[nH]c2=O)o1,–,–,·,–,–,–
CC(C)C1C(=O)N(S(C)(=O)=O)[C@H]2CCN(C(=O)/C=C/CN3CCCCC3)[C@@H]12 (stereo partly drawn),·,·,·,·,–,–
Brc1ccc2ncnc(NCc3ccccc3)c2c1,–,?,–,–,–,–
COC(=O)c1cc(CN2CCN(c3ccccc3C)CC2)ccc1O,?,·,–,–,–,–
SMILES,Pf growth 96h,Pf growth 48h,NS1 function inh,SARS PLpro yeast,Shiga toxin inh,CHX counter
O=[N+]([O-])c1ccc(SCc2ccco2)cc1N1CCOCC1,–,?,·,–,54,29
O=C(CSc1nc(C2CCCCC2)nc2ccccc12)NCc1ccc2c(c1)OCO2,–,–,–,–,–,–
COc1ccc(-c2csc(N(CCCN(C)C)C(=O)c3ccc(C(C)(C)C)cc3)n2)cc1,–,13µM,–,–,–,–
Cc1ccc(N2CC(C(=O)Nc3ccc4c(c3)OCCO4)CC2=O)cc1 (stereo not drawn),?,–,–,–,43.8,19.9
Cc1csc(CNC(=O)c2ccc(OC3CCN(CCc4ccccc4)CC3)cc2)n1,–,?,–,–,–,–
O=C(OCc1nnc(-c2ccccc2)o1)c1cccc(-n2cnnn2)c1,–,–,·,–,·,·
CCOC(=O)C1CCN(C(=O)C2CCN(S(=O)(=O)N3CCC4(CC3)OCCO4)CC2)CC1,–,–,–,–,–,–
COc1cc(C(=O)NC(=S)Nc2nc(-c3ccc(F)cc3)cs2)cc(OC)c1OC,–,–,–,–,–,–
